A short description of assay [1]: NCI Yeast Anticancer Drug Screen. Data for the rad50 strain (AID 155).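 Also: 0% = growth of vehicle-only cultures of the same strain.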 Particulars: S. cerevisiae rad50 strain growth inhibition, active compounds read high. A digest of the protocol: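 DNA repair mutant yeast, compound exposure, growth read-out; inhibition is taken relative to vehicle.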
The nature of assay [2]: NCI Yeast Anticancer Drug Screen. Data for the mec2-1 strain (AID 157). The following applies: S. cerevisiae mec2-1 strain, active compounds read high. The method, boiled down: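 Strain: mec2-1 (DNA repair/cell cycle alteration). Compound exposure, then growth measured; inhibition expressed relative to vehicle.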
Assay [3] is described as follows: NCI Yeast Anticancer Drug Screen. Data for the sgs1 mgt1 strain (AID 161).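 Also: 0% = growth of cultures given vehicle only.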 Particulars: S. cerevisiae sgs1 mgt1 strain, active compounds read high. A digest of the protocol: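 Test agents were incubated with a DNA-repair-mutant yeast strain. Growth was then read and compared against vehicle-treated controls.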
Assay [4] in a line: NCI Yeast Anticancer Drug Screen. Data for the cln2 rad14 strain (AID 165).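 Also: 0% = growth equal to vehicle treated cultures.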 The following applies: S. cerevisiae cln2 rad14 strain, active compounds read high. The method, boiled down:
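Compounds are applied to the cln2 rad14 yeast strain, and growth is then compared with that of vehicle-treated cultures to give inhibition.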

A short description of assay [5]: NCI Yeast Anticancer Drug Screen. Data for the bub3 strain (AID 167). Particulars: S. cerevisiae bub3 mutant strain, active compounds read high. The method, boiled down:
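In this screen, a yeast mutant lacking normal mitotic checkpoint function is challenged with compound. Relative growth versus vehicle gives the inhibition value.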

Assay [6] can be described thus: NCI Yeast Anticancer Drug Screen. Data for the mlh1 rad18 strain (AID 175). Particulars: S. cerevisiae mlh1 rad18 strain growth inhibition, active compounds read high. A digest of the protocol: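 Read-out is yeast growth inhibition, calculated against vehicle-only controls. The compound was applied to a strain engineered with DNA damage repair alterations.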
[7] abbreviates: at 5.0 µM (retest, dose inferred, filed as 0.5).
Setting [8] is: at 50.0 µM (retest, dose inferred, filed as 5.0).

Structures are written as SMILES. Compounds without any hit were thinned out: in the full panel of roughly 79,000, 15% have a hit. A number with no mark means an inactive call. Activity calls are given as the source filed them. Rule as the data show it: active = growth inhibition above about 70%; inactive = the rest.

Growth inhibition data for ten molecules are collected here from PubChem BioAssay (NCI).

As to `O=C(Cc1c[nH]c2ccccc12)N/N=C/c1ccc(Cl)cc1[N+](=O)[O-]`, the growth inhibition was -5% in assay [1] (setting [7]); 73% (active) in assay [1] (setting [8]); 39.8% in assay [1] (at 50.0 µM); 1% in assay [2] (setting [7]); 88% (active) in assay [2] (setting [8]); 20.4% in assay [2] (at 50.0 µM). For the same molecule, the growth inhibition in assay [3] (setting [7]) was -4%; in assay [3] (setting [8]), 94% (active); in assay [3] (at 50.0 µM), 36.6%; in assay [4] (setting [7]), -5%; in assay [4] (setting [8]) it was 89% (active); in assay [4] (at 50.0 µM), 38.8%. For the same molecule, the growth inhibition was -3% in assay [5] (setting [7]); 93% (active) in assay [5] (setting [8]); 19.5% in assay [5] (at 50.0 µM); 13% in assay [6] (setting [7]); 90% (active) in assay [6] (setting [8]); 66.7% in assay [6] (at 50.0 µM).
On to `CC(C)C1=CC[C@H]2C(=C1)CC[C@@H]1[C@]2(C)CCC[C@@]1(C)C(=O)O`, for which the growth inhibition in assay [1] (setting [7]) is -2%; in assay [1] (setting [8]), 90% (active); in assay [1] (at 50.0 µM) it was 79.3% (active); in assay [2] (setting [7]) it was 15%; in assay [2] (setting [8]), 91% (active); in assay [2] (at 50.0 µM), 84.5% (active). The growth inhibition in assay [3] (setting [7]) was 9%; in assay [3] (setting [8]), 91% (active); in assay [3] (at 50.0 µM) it was 74.8% (active); in assay [4] (setting [7]), -9%; in assay [4] (setting [8]), 92% (active); in assay [4] (at 50.0 µM), 87% (active). For the same molecule, the growth inhibition in assay [5] (setting [7]) is -6%; in assay [5] (setting [8]), 89% (active); in assay [5] (at 50.0 µM), 78.2% (active); in assay [6] (setting [7]), 7%; in assay [6] (setting [8]) it was 90% (active); in assay [6] (at 50.0 µM) it was 77.1% (active).
With `C=C(CN(C)C)C(=O)c1ccccc1[N+](=O)[O-]`, the growth inhibition in assay [1] (setting [7]) was 1%; in assay [1] (setting [8]) it was 92% (active); in assay [1] (at 50.0 µM), 8.5%; in assay [2] (setting [7]), 10%; in assay [2] (setting [8]), 96% (active); in assay [2] (at 50.0 µM), 51.4%. Further, the growth inhibition in assay [3] (setting [7]) was 6%; in assay [3] (setting [8]), 91% (active); in assay [3] (at 50.0 µM), 74.2% (active); in assay [4] (setting [7]) it was 99% (active); in assay [4] (setting [8]) it was 91% (active); in assay [4] (at 50.0 µM), -25.4%. Besides, the growth inhibition is 1% in assay [5] (setting [7]); 92% (active) in assay [5] (setting [8]); 71.7% (active) in assay [5] (at 50.0 µM); 8% in assay [6] (setting [7]); 92% (active) in assay [6] (setting [8]); 66.8% in assay [6] (at 50.0 µM).
With `N#CSc1ccc(O)c2ccccc12`, the growth inhibition in assay [1] (setting [7]) is 75% (active); in assay [1] (setting [8]), 79% (active); in assay [1] (at 50.0 µM) it was 90.2% (active); in assay [2] (setting [7]), 64%; in assay [2] (setting [8]), 87% (active); in assay [2] (at 50.0 µM), 91% (active). Also, the growth inhibition in assay [3] (setting [7]) is 19%; in assay [3] (setting [8]), 98% (active); in assay [3] (at 50.0 µM), 91.7% (active); in assay [4] (setting [7]), 45%; in assay [4] (setting [8]) it was 98% (active); in assay [4] (at 50.0 µM), 91% (active). Also, the growth inhibition in assay [5] (setting [7]) was 42%; in assay [5] (setting [8]) it was 96% (active); in assay [5] (at 50.0 µM), 90.3% (active); in assay [6] (setting [7]), 29%; in assay [6] (setting [8]) it was 74% (active); in assay [6] (at 50.0 µM), 89.5% (active).
Regarding `Cc1ccc(S(=O)(=O)NNc2nc(N3CCOCC3)nc(N3CCOCC3)n2)cc1`, the growth inhibition in assay [1] (setting [7]) was 1%; in assay [1] (setting [8]), -4%; in assay [1] (at 50.0 µM), 28.1%; in assay [2] (setting [7]), 2%; in assay [2] (setting [8]), 2%; in assay [2] (at 50.0 µM), 15.4%. The growth inhibition in assay [3] (setting [7]) was 10%; in assay [3] (setting [8]), 6%; in assay [3] (at 50.0 µM), 63%; in assay [4] (setting [7]), 3%; in assay [4] (setting [8]), -8%; in assay [4] (at 50.0 µM), 70.6% (active). Also, the growth inhibition in assay [5] (setting [7]) was -1%; in assay [5] (setting [8]), -1%; in assay [5] (at 50.0 µM), 17.9%; in assay [6] (setting [7]), 0%; in assay [6] (setting [8]), -4%; in assay [6] (at 50.0 µM) it was 26.3%.
Regarding `CN(C)N=Nc1ccc(NC(N)=O)cc1`, the growth inhibition is 33% in assay [1] (setting [7]); 78% (active) in assay [1] (setting [8]); 43.8% in assay [1] (at 50.0 µM); 16% in assay [2] (setting [7]); 43% in assay [2] (setting [8]); 65.3% in assay [2] (at 50.0 µM). The growth inhibition in assay [3] (setting [7]) is 38%; in assay [3] (setting [8]), 45%; in assay [3] (at 50.0 µM), 12.6%; in assay [4] (setting [7]), 38%; in assay [4] (setting [8]), 51%; in assay [4] (at 50.0 µM) it was 23.3%. Besides, the growth inhibition in assay [5] (setting [7]) is 42%; in assay [5] (setting [8]) it was 50%; in assay [5] (at 50.0 µM), 67.7%; in assay [6] (setting [7]), 25%; in assay [6] (setting [8]), 58%; in assay [6] (at 50.0 µM), 81.2% (active).
As for `[O-]/[N+](O)=C\c1ccccn1`, the growth inhibition was -2% in assay [1] (setting [7]); -13% in assay [1] (setting [8]); 5.75% in assay [1] (at 50.0 µM); 2% in assay [2] (setting [7]); -8% in assay [2] (setting [8]); 6.55% in assay [2] (at 50.0 µM). Besides, the growth inhibition in assay [3] (setting [7]) was -5%; in assay [3] (setting [8]), -9%; in assay [3] (at 50.0 µM), -0.75%; in assay [4] (setting [7]) it was -2%; in assay [4] (setting [8]) it was -10%; in assay [4] (at 50.0 µM) it was -57.6%. The growth inhibition in assay [5] (setting [7]) is 1%; in assay [5] (setting [8]), 0%; in assay [5] (at 50.0 µM), -8.4%; in assay [6] (setting [7]), 0%; in assay [6] (setting [8]), -10%; in assay [6] (at 50.0 µM) it was 37.1%.
In the case of `O=C(O)COc1c(Cl)c(Cl)c(Cl)c(Cl)c1Cl.[Cu+2]`, the growth inhibition in assay [1] (setting [7]) is 28%; in assay [1] (setting [8]) it was 98% (active); in assay [1] (at 50.0 µM), 88% (active); in assay [2] (setting [7]), 20%; in assay [2] (setting [8]), 99% (active); in assay [2] (at 50.0 µM) it was 93.7% (active). Also, the growth inhibition is 42% in assay [3] (setting [7]); 99% (active) in assay [3] (setting [8]); 92.7% (active) in assay [3] (at 50.0 µM); 7% in assay [4] (setting [7]); 99% (active) in assay [4] (setting [8]); 86% (active) in assay [4] (at 50.0 µM). The growth inhibition is 9% in assay [5] (setting [7]); 99% (active) in assay [5] (setting [8]); 89.2% (active) in assay [5] (at 50.0 µM); 22% in assay [6] (setting [7]); 99% (active) in assay [6] (setting [8]); 86.3% (active) in assay [6] (at 50.0 µM).
For the molecule `CCOC(=O)Cn1c(=O)c2nc(SC)sc2n(-c2ccc(C)cc2)c1=S`, the growth inhibition is -3% in assay [1] (setting [7]); -1% in assay [1] (setting [8]); -4.9% in assay [1] (at 50.0 µM); -1% in assay [2] (setting [7]); -10% in assay [2] (setting [8]); -6.25% in assay [2] (at 50.0 µM). For the same molecule, the growth inhibition in assay [3] (setting [7]) was 0%; in assay [3] (setting [8]), 6%; in assay [3] (at 50.0 µM) it was 27.1%; in assay [4] (setting [7]), 14%; in assay [4] (setting [8]) it was 17%; in assay [4] (at 50.0 µM), 34%. For the same molecule, the growth inhibition in assay [5] (setting [7]) was 1%; in assay [5] (setting [8]), 9%; in assay [5] (at 50.0 µM), -10.4%; in assay [6] (setting [7]), 2%; in assay [6] (setting [8]) it was 12%; in assay [6] (at 50.0 µM) it was -19%.
In the case of `CC(C)(C)CC(=O)O`, the growth inhibition in assay [1] (setting [7]) is 8%; in assay [1] (setting [8]), 9%; in assay [1] (at 50.0 µM) it was 5.05%; in assay [2] (setting [7]), 5%; in assay [2] (setting [8]), 3%; in assay [2] (at 50.0 µM), 18.1%. The growth inhibition was -5% in assay [3] (setting [7]); 2% in assay [3] (setting [8]); 29.1% in assay [3] (at 50.0 µM); -2% in assay [4] (setting [7]); -4% in assay [4] (setting [8]); 27.1% in assay [4] (at 50.0 µM). Further, the growth inhibition is 2% in assay [5] (setting [7]); 13% in assay [5] (setting [8]); 26.9% in assay [5] (at 50.0 µM); 7% in assay [6] (setting [7]); 8% in assay [6] (setting [8]); -2.2% in assay [6] (at 50.0 µM).
